From ChEMBL document CHEMBL4513216, “Probing the Open Global Health Chemical Diversity Library for Multistage-Active Starting Points for Next-Generation Antimalarials” (ACS Infect Dis, 2020) come the findings set out here.

Among all 65,000 compounds or so, about 2,100 (3.2%) showed an effect of 50% or more. The median lay at about -52%. The sample holds strong results, similar compounds and a random draw of the others, so the mix is not that of the screen.

This test has as its system Plasmodium falciparum. The experiment in a line: Screen against P. falciparum Asexual Blood Stage (ABS), at 5uM. Format: functional, Dd2. To be noted: tested at 5 uM.
Take `c1ccc(CN2CC[C@@H]3[C@@H](CO[C@@H]3CNc3ncccn3)C2)nc1`: the INHIBITION was -169%.
In the case of `CN1CCCC(Cc2cncc(Br)c2)CC1` (stereo unspecified), the INHIBITION was -65%.
For `c1cnn(CC2CCN(c3nc(C4CC4)nc4c3CCNCC4)CC2)c1`, the INHIBITION was found to be 91%.
With `Fc1ccc2[nH]c3c(c2c1)CCN1C(c2ccccn2)N2CCC31CC2` (stereo unspecified), the INHIBITION is 81.2%.
Consider `COc1cccc(CN2CCC(CO)(Cc3ccc(Cl)cc3)CC2)c1O`, for which the INHIBITION is given as 89.5%.
In the case of `CC(C)N1[C@H](CN(C)C)C[C@@H]2CN(c3ncc(F)cn3)CC[C@@H]21` it was 25.4%; in that of `Cc1nnc(NC(=O)CN2CCCC(c3ccn[nH]3)C2)s1` (stereo unspecified), 85.8%.
For `CNC(=O)CCN(C)CC1(c2ccc(Br)cc2)CC1` the value was 87.3%; for `Cc1cccc(CN2CCCC(O)(CNCc3ncccc3C)C2=O)c1` (stereo unspecified), 82.1%.
In the case of `Cc1ccnc(CC(C)N(C)Cc2ccc3c(c2)CCO3)c1` (stereo unspecified) it was -33.2%; in that of `Cc1cccc(CN2CCCC2c2cccc(Nc3nccs3)n2)c1` (stereo unspecified), 88.1%.
As for `CC(C)(CNc1ccc(C#N)c(C(F)(F)F)c1)C(N)=O`, the INHIBITION is reported as -66.3%.
In the case of `O=C(Nc1cccnc1)[C@H]1CO[C@H]2CCNC[C@H]2C1` it was -181%; in that of `CN(CCOCC1CC1)C(=O)Nc1ccc(C#N)c(Cl)c1`, -115%.
For the compound `CCNC(=O)c1cn(C(C)(C)C)c2ncccc12`, the INHIBITION is reported as 5.57%.
In the case of `CCn1ccnc1CN1CCN(C(C)C)CC1C` (stereo unspecified) it was -35.9%; in that of `Cc1noc(C)c1CN1CC[C@H]2OCC[C@@]2(C(=O)NCC2CC2)C1`, -139%; in that of `CN1CCCN(C(=O)c2ccnn2-c2ccc3ccccn23)CC1`, 70.8%.
In the case of `CN1CCC2(CC1)CN(Cc1ccc(C3CCCCO3)o1)CCCN2C` (stereo unspecified) it was 81.1%; in that of `N[C@H]1CN(CCCOc2ccccc2)C[C@@H]1C1CC1`, 86.8%; in that of `COCC(=O)NC[C@H]1C[C@@H]2CCN1C[C@@H]2CN(C)c1ccccc1`, -64.8%.
In the case of `C=Cn1cc(CN2CCN(CC3(c4ccccc4)CC3)CC2)c(C)n1` it was 72.4%; in that of `O=C(NCc1ccncc1)C1=NOC2(CCCNC2)C1` (stereo unspecified), -6.12%.
As for `c1cncc(OC[C@]23COC[C@H]2CN(Cc2ccsc2)C3)c1`, the INHIBITION is 20.3%.
For `CO[C@H]1CCN(c2ncc(F)cn2)[C@@H]2CN(Cc3ccco3)C[C@H]12` the value was 63.7%.
For `COc1cc(C(C)NCc2ncccc2C)ccc1SC(F)F` (stereo unspecified) the value was 75.7%; for `Cc1ccc(CN2C[C@@H]3CCN(Cc4cccnc4)C(=O)[C@H]3C2)s1`, -93.5%.
In the case of `CCN1C[C@H]2[C@@H](C1)N(S(=O)(=O)c1cccnc1)CC[C@H]2OC` it was -40.3%; in that of `Fc1cccnc1O[C@@H]1CC[C@H]2[C@H]1OCCN2Cc1nccs1`, -91.9%; in that of `CCC1CCCN(Cc2nc(N)c3ccccc3n2)C1` (stereo unspecified), 74%.
Regarding `O=C1[C@H]2CN(Cc3ccncc3)C[C@H]2CN1c1ccsc1`, the INHIBITION is -92.9%.
For `CC(C)c1cc(N2CCC3(CC2)CN(C)CCN3C)ncn1` the value was -11.3%; for `CCc1nc(-c2ccc(NC(=O)N3CCC4(CC3)OCCO4)cc2)no1`, 30.5%; for `COC[C@H]1CC[C@@H]2[C@@H](CCN2Cc2ccccn2)O1`, -7.67%.
For `Cc1c(CN2CCCC(C(=O)c3ccc(C(C)(C)C)cc3)C2)cnn1C` (stereo unspecified) the value was 57.9%; for `CC(C)N1CCO[C@H]2CN(C(=O)c3ccncc3)C[C@H]21`, -69.9%.
For `c1cncc(OC[C@]23COC[C@H]2CN(Cc2nccs2)C3)c1`, the INHIBITION is -94.4%.
Take `Cc1nc(CN2CCOCC3(CCN(c4ncccn4)C3)C2)cs1` (stereo unspecified): the INHIBITION turned out to be -42.9%.
For `N#CC1(c2ccccc2)CCN(C(=O)C2CCCN(CC(N)=O)C2)CC1` (stereo unspecified) the value was -116%; for `Cc1c(C(=O)N2CCC(N3CCCCC3)CC2)n(C)c2ccc(Cl)cc12`, 88%; for `CN(C)C(=O)CN1CCC2(CCCN(Cc3cccnc3)C2)C1=O` (stereo unspecified), -34%.
For `O=C(Nc1cccnc1)[C@@H]1COC[C@H]2CN(C3CCCC3)C[C@H]21` the value was -20.2%; for `CC(=O)C1(c2ccccc2)CCN(C(=O)C2CNCCO2)CC1` (stereo unspecified), -81.4%; for `Cc1nc(N(C)C)nc2c1COCC21CCN(CC2CC2)C1` (stereo unspecified), 50.3%.
For `CC(C)c1n[nH]c(C(=O)Nc2ccccn2)c1Br` the value was 84.6%.
In the case of `O=C(NCCCN1CCCCC1)c1ccc(-n2ccc3ccccc32)s1`, the INHIBITION is given as 79%.
For `CCN1CCN(c2ccc(F)cc2C(C)NCc2ccncc2)CC1` (stereo unspecified) the value was 72.4%.
For `Cc1ccc(NC(=O)N2CCC(CO)(Nc3ccccc3)CC2)cc1` the value was -31.275%; for `c1cc(COC[C@@H]2CCC[C@@]23CNCCO3)ccn1`, 7.1%; for `Cc1cccc(CN2CC[C@H]3[C@@H]2CC(=O)N3CC2CC2)n1`, -122%.
For `Cc1noc(C)c1CN1CCCC2(CCN(CC3CCCC3)C2)C1` (stereo unspecified) the value was 83.1%.
For `COc1ccc2c(c1)c(C(=O)Nc1n[nH]c(C(C)C)n1)cn2C(C)C`, the INHIBITION is 22.8%.
Turning to `Fc1cccc(CN2CCOCC3(CCN(C4CCOCC4)C3)C2)c1` (stereo unspecified), the INHIBITION is 78.2%.
For `CN(C)c1nccc(N2CCO[C@H]3CN(Cc4ccco4)C[C@H]32)n1` the value was -22%.
In the case of `CC(C)(C)n1ncc2c1NC(=O)CSC2c1ccsc1` (stereo unspecified) it was -82.3%; in that of `COc1cccc(CC(C)NC(=O)NC(C)C)c1` (stereo unspecified), -64.2%.
`CCn1ccnc1CN1CCCN(C(=O)Cc2ccc(C)cc2)CC1`: the INHIBITION was -118%.
For `O=C(NCCCNc1ccc(C(F)(F)F)cn1)c1ccc(F)cc1F` the value was 72.5%; for `c1cncc(OC[C@@H]2CCC[C@@]23CNCCO3)c1`, 67%.
For `CO[C@H]1CN(CC2CC2)[C@@H]2CCCO[C@H]12` the value was 7.3%.
In the case of `CC(Cn1cccn1)NCc1csc(-c2cccs2)n1` (stereo unspecified) it was -268%; in that of `CNC(=O)CN1CCO[C@H]2CN(CC3CC3)C[C@H]21`, -76.5%; in that of `COCC(O)CN(C)c1ccnc2cc(Br)ccc12` (stereo unspecified), 94.4%.
`Cc1cccc(CN2CCC3(CCN(c4ncccn4)CC3)C2=O)c1`: the INHIBITION was 76%.
For `Cc1cc(C(F)(F)F)nc(N2CCN3CCCC3C2)n1` (stereo unspecified) the value was -144%; for `O=C(NC1CCC1)[C@@H]1C[C@@H]2CCN(Cc3ccncc3)C[C@H]2O1`, -70.1%.
In the case of `COc1cccc(CC(C)NCC(=O)Nc2ccccc2C)c1` (stereo unspecified) it was -75%; in that of `Cc1cc(NC2CC3(CCN(Cc4ncccc4F)C3)C2)ncn1` (stereo unspecified), -37.1%.
As for `O=C1CO[C@@H]2CN(Cc3cccnc3)C[C@H]2N1Cc1ccncc1`, the INHIBITION is reported as -6.5%.
Consider `Cc1noc(C)c1CNCc1ccccc1N(C)C1CCN(C)CC1`, for which the INHIBITION is listed as 73.6%.
In the case of `CN1CCCC(c2cncc(C(=O)NCc3ccccc3Cl)n2)C1` (stereo unspecified) it was 72.4%; in that of `CC(C)N1CCC2(CC1)NC(=O)c1cc(Br)ccc1-n1nnnc12`, -84.6%; in that of `Cc1ccccc1CC1(CO)CCCN(c2ncncc2C(C)C)C1` (stereo unspecified), 85%.
In the case of `c1cnnc(N2CCCC2CNc2ncnc3ccccc23)c1` (stereo unspecified) it was 81.1%.
For `CCN(CCc1ccccc1)Cn1nc(C)c2c(C)onc2c1=O`, the INHIBITION turned out to be -13.3%.
In the case of `O=S(=O)(Cc1ccccc1Cl)NCCCN1CCCC1` it was 79.2%; in that of `NC(=O)c1cnn2c1NCC(CNCC1(c3ccccc3)CCC1)C2` (stereo unspecified), 22.7%.
In the case of `CCN1CCN(c2ccc(F)cc2C(C)NCc2ccnn2C)CC1` (stereo unspecified) it was 76.3%; in that of `CN(C)CCN1C(=O)CCCC12CCCN(Cc1cccs1)C2` (stereo unspecified), 73.5%; in that of `CC1CN(C)CCN1C(=O)Cc1cc(Cl)c2c(c1)OCCO2` (stereo unspecified), -23.7%.
For `Cc1cccc(CN2CCC3(CCCN(CC(=O)N(C)C)C3)C2)n1` (stereo unspecified) the value was -47.6%; for `Fc1cnc(N2CCO[C@H]3CN(CC4CCCCC4)C[C@H]32)nc1`, 34.2%.
Turning to `Cc1cc(CC(=O)N2CCN(CC3CC3)[C@@H]3CS(=O)(=O)C[C@@H]32)ccc1F`, the INHIBITION is recorded as -75.7%.
For `c1cnc(N2CCC3(CC2)CN(CC2CC2)c2ccccc23)nc1` the value was 86.3%; for `O[C@@]1(c2ccccn2)CC[C@H]2CN(Cc3cccc(Cl)c3Cl)C[C@H]21`, 39.6%.
In the case of `CN1CCCCC1c1cncc(Cl)n1` (stereo unspecified) it was -143%.
In the case of `COCC1CC2(CCN(Cc3cccc(C#N)c3)CC2)CN1C(C)C` (stereo unspecified) it was 73.2%; in that of `CN(Cc1ccsc1)c1nc(-c2ccccn2)nc2c1CCNCC2`, 79.7%.
For the compound `CN1CCN(S(=O)(=O)c2ccc(Cl)c(Cl)c2)c2cnccc21`, the INHIBITION worked out at 89.6%.
Regarding `OC[C@@H]1[C@@H](c2ccccc2)CN2CCN(c3ccccn3)C[C@H]12`, the INHIBITION is on record as -63.3%.
Consider `Cc1noc(C)c1CC(=O)N1CCCN(Cc2cscn2)CC1`, for which the INHIBITION came out at 63.9%.
For `Fc1ccc2c(c1)C1(CCNCC1)CC2NC1CC1` (stereo unspecified) the value was 83%; for `Cc1cc(C(F)(F)F)cc(=O)n1CCn1cc(Cl)cn1`, 18.5%.
For `CN(C)CCN1CCCC12CCN(C(=O)c1ccncc1)CC2` the value was -98.9%; for `Cc1cccc2[nH]c(-c3cn(C4CCNCC4)nn3)nc12`, 73.5%; for `CC(C)c1ccc(CN2C(=O)C3(CCNCC3)Nc3ccccc32)cc1`, 82%.
For `Cc1nn(-c2ccccn2)c2c1C(c1cnn(C)c1)SCC(=O)N2` (stereo unspecified) the value was -90.8%; for `Cc1cccc(N2CCN(C(=O)CCc3c(C)noc3Cl)CC2)c1`, 86.3%.
`OCCN1CCC(CNCc2ccccc2OC(F)(F)F)CC1`: the INHIBITION is given as 95.8%.
For `O=C(C1CC1)N1CCc2c(ncnc2N2CCN3CCCC3C2)C1` (stereo unspecified) the value was -21.1%; for `CCN1CCN(c2ccc(F)cc2C(C)NCc2cscn2)CC1` (stereo unspecified), 81.1%.
In the case of `c1cncc(N2CCCC3(CCN(CCN4CCCC4)CC3)C2)c1` it was 92%.
In the case of `Clc1ccccc1C1(c2ccnc(C3CC3)n2)CCNCC1` it was 73.5%; in that of `CN(C)CCN1CCN(Cc2nccs2)Cc2cccnc21`, 5.69%; in that of `Cc1noc(C)c1CN1CCO[C@H]2CN(C(=O)N3CCCC3)C[C@H]21`, -14.9%.
On to `Cc1cc(CN2CC[C@H]3C[C@@H](C)O[C@@H]3C2)no1`, for which the INHIBITION is -71.2%.
